About 83,000 compounds went through this panel and 20% of them were active in at least one assay; those are over-represented in the sample as a whole.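 How to read the values: 0–100, growth inhibition (40 = 60% inhibited); 0, no net growth; -100 to 0, cell death (-40 = 40% of starting cells died; -100 = all dead).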 Calls of active or inactive are those of the source. How the source made its calls: active means growth percent below 10; inactive means the rest.
Each compound was assayed on MDA-MB-468 breast (assay: NCI-60 one-dose screen, 48 h (100 = growth as untreated, 0 = no growth, -100 = all killed)). Conditions: 10 µM unless noted.
In the case of O=C1NC(=S)NC(=O)C1=Cc1cn(Cc2cn(Cc3cccc4ccccc34)nn2)c2ccccc12, the growth is reported as 94.9% (inactive).
In the case of NC(=S)NN=C1CCCC1, the growth is reported as 14.1% (inactive).
With COc1cc(Cl)cc(-c2nn(-c3cccc(NC(=O)c4ccc(N5CCOCC5)c(C(F)(F)F)c4)c3)cc2-c2ccncc2)c1 the growth was 50.2% (inactive).
In the case of NC(CS/C(Cl)=C/Cl)C(=O)O (centres undefined), the growth is reported as -38.5% (active).
With O=C(C[n+]1ccccc1)c1ccc2ccccc2c1 the growth was 88.1% (inactive).
With COc1ccc(-c2nsc3c2NC(=O)CC3c2cccc(F)c2)cc1 (centres undefined) the growth was 19.7% (inactive).
For C[C@@H]1CN(c2ccc3ncc(C#Cc4cncc(C(=O)Nc5ccc(CN6CCN(C)CC6)c(C(F)(F)F)c5)c4)n3n2)C[C@H](C)O1, the growth was -76.7% (active).
In the case of c1ccn2nnnc2c1, the growth is reported as 107% (inactive).
With Cc1c(N2CN3C[C@H](C)N4CN(c5c(C)n(C)n(-c6ccccc6)c5=O)CN5C[C@@H](C)N(C2)C3C54)c(=O)n(-c2ccccc2)n1C (some centres undefined) the growth was 97.1% (inactive).
COc1ccc(-n2nc(C)c3c(Nc4ccc(NC(=O)Nc5cccc(C(F)(F)F)c5)cc4)ncnc32)cc1 was tested, and the growth was -14% (active).
For O=C(NC(Cc1cn(Cc2ccccc2)cn1)C(=O)O)OCC1c2ccccc2-c2ccccc21 (centres undefined), the growth was 107% (inactive).
N#Cc1c(N)nn(C(=O)c2ccc(NC(=O)c3ccccn3)cc2)c1-c1ccc(Cl)cc1 was tested, and the growth was -29.3% (active).
With NNc1cccc(/C=C/c2ccccc2)cc1=O the growth was 38.3% (inactive).
COc1ccc(-n2c(SCc3nnc(NC(=O)c4ccc(Br)cc4)s3)nc3cc(OC)c(OC)cc3c2=O)cc1 was tested, and the growth was 93.6% (inactive).

From PubChem BioAssay (NCI)
